# PubChem BioAssay AID504546 (Broad Institute, 2011)
# Records with an inconclusive call do not appear. Calls of active or inactive are those of the source.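 The calls were made as follows: active = every repeat run fits a falling-signal curve with half-maximal potency within ten times top tested dose; inconclusive = runs disagree, or flat moderate drop, or poor fit; inactive = every run inactive, including signal moving upward.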
# Experiment: ADP-Glo luciferase signal interference – biochemical, luminescence, cherry-picked samples, set 2, artefact control for CDK5 inhibitor project, dose response (AID 504546)
# Conditions: ADP-Glo detection reagent counter screen, 5 uM ADP; series mostly up to 30 µM
row,Compound,outcome
1,COc1ccc(Nc2nccc(-c3ccc(C#N)cc3)n2)cc1,inactive
2,Cc1ccc(-n2nc(C)c3c2C(Br)C(C)(C)CC3=O)nc1 (stereo not given),inactive
3,Cc1[nH][nH]c(=O)c1C(c1ccccc1[N+](=O)[O-])C(C#N)C#N (stereo not given),inactive
4,C=CCNc1nc(N)c(C(=O)c2ccc3c(c2)OCO3)s1,inactive
5,CCC(C)Oc1cc(-c2ccnc(Nc3cccc(Cl)c3)n2)ccn1 (stereo not given),inactive
6,COc1ccc(Nc2nc(N)c([N+](=O)[O-])c(N3CCCC3)n2)cc1,inactive
7,ON=C1c2ccccc2-c2ccc(O)cc21,inactive
8,OCCCNc1cc(-c2ccnc(Nc3cccc(Cl)c3)n2)ccn1,inactive
9,Nc1ccc(-c2cnc(N)c(C(=O)c3cccnc3)n2)cn1,inactive
10,CC1(C)Cc2c(ccc3ccccc23)C(=O)N1,inactive
11,COc1ccc2ccc3ccc(OC)c(OC(C)=O)c3c2c1,inactive
12,Cc1[nH]nc2c1-c1nc3ccccc3nc1C(C)(C)C2,inactive
13,CC(C)n1cnc2c(Nc3ccc(F)c(Cl)c3)nc(NCCO)nc21,inactive
14,COc1ccc2nc3c(cc2c1)c(NC(=O)C1CCCO1)nn3CC(C)C (stereo not given),inactive
15,COc1cccc(OC)c1C(=O)N1CCN(c2ccccn2)CC1,inactive
16,Cc1nc(Nc2ccccc2)sc1C(=O)c1ccc(F)cc1,inactive
17,CC(C)[C@H](CO)N(Cc1cccc(F)c1)c1nc(Nc2cccc(Cl)c2)c2ncn(C(C)C)c2n1,inactive
18,CC(C)[C@H](CO)Nc1nc(Nc2ccc(Cl)c(C(=O)O)c2)c2ncn(C(C)C)c2n1,inactive

row,Compound,outcome
1,Cc1nn(-c2nccs2)c2c1C(=O)CC(C)(C)C2Br (stereo not given),inactive
2,FC(F)(F)c1ccc(N/N=C/c2cccnc2)nc1,inactive
3,COc1cc(OC)cc(C(=O)NNC(=O)c2ccccn2)c1,inactive
4,COc1cc2ccccc2ccc1=NO,inactive
5,COc1cccc(C(=O)N2CCN(c3ccccn3)CC2)c1,inactive
6,CCN1C(=O)/C(=C2/Sc3ccc(OC)cc3N2C)SC1=Nc1cccc(O)c1,inactive
7,Cc1cccc(/N=C/c2c(O)ccc3oc4c(c23)CCCC4)n1,inactive
8,CN1CCN(C(=O)c2ccc3c(c2)NC(=O)/C(=C/c2ccccc2)S3)CC1,inactive
9,COc1cc(OC)cc(C(=O)N2CCN(c3ccccn3)CC2)c1,inactive
10,O=C(NNC(=O)c1cccs1)c1ccccc1,inactive
11,Oc1ccc(C=NNc2ccccn2)c(O)c1,inactive
12,CC(C)n1cnc2c(Nc3ccc(C(=O)O)cc3)nc(Cl)nc21,inactive
13,Cc1nn(-c2ncccn2)c2c1C(=O)CC(C)(C)C2Br (stereo not given),inactive
14,CC(C)n1cnc2c(Nc3cccc(F)c3)nc(NCCO)nc21,inactive
15,COc1cc(/C=N/Nc2ccc(C(F)(F)F)cn2)cc(OC)c1O,inactive
16,O=[N+]([O-])c1ccc2c(c1)-c1ccccc1C2=NO,inactive
17,Cc1nn(-c2ccccn2)c2c1C(=O)CC(C)(C)C2Br (stereo not given),inactive
